Source: PubChem BioAssay (National Center for Advancing Translational Sciences (NCATS))
A selection: hits, their analogues and other compounds. The true share with any hit is near 21%.
NS1 function inh – influenza NS1 inhibition; Potency, µM (top dose mostly 46.1 µM); actives 0.4% (n = 270,000); AID 2326; also: actives are rising curves; nearly all actives have a fitted effect of over 50% in size
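Compounds were scored for reversing the slow growth caused by influenza A NS1 in S. cerevisiae, measured by optical density at 600 nm. Assay medium contained 2% galactose at pH 6.0; NS1-free yeast of the same strain were the positive control.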
Pf growth 96h – inhibits malaria parasite growth, 96 h | P. falciparum luciferase reporter growth, 96 h | Potency, µM (titrated, usually from 28.7 µM), usual class: inhibitors | actives 6.9% (n = 320,000) | AID 504834; active = well fitted inhibition curve with a large enough effect; inconclusive = small, poorly fitted or top-dose-only effect, or another doubt; inactive = no such curve, though single readings can be large or run the other way
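Compounds incubated with erythrocytes infected by luciferase-expressing P. falciparum (2% hematocrit, 0.05% parasitemia final) for 96 hours, 37 C in 5% CO2. Growth inhibition scored as decreased luciferase luminescence.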
CHX counter – counter-screen for Shiga toxin inhibitors: cycloheximide protein synthesis inhibition | cell reporter, cycloheximide protein synthesis inhibition counterscreen | max response, % | actives 12% (n = 300,000); in the data active = max response mostly above about 13%, no sharp cut-off; inactive = mostly below about 14%; also: read at 38.3 µM for the half of the compounds with a filed dose
Shiga inhibitor – blocks Shiga toxin action in Vero cells; Vero cells, Shiga toxin protein synthesis inhibition reporter; inhibition, % at 38.7 µM; actives 9.2% (n = 290,000); in the data active = inhibition mostly above about 28%, no sharp cut-off; inactive = mostly below about 43%
Pf growth 48h – inhibits P. falciparum growth in the first generation, 48 h | AID 504832 | P. falciparum luciferase growth in erythrocytes, 48 h | actives 5.9% (n = 310,000) | Potency, µM (top dose mostly 28.7 µM), actives largely listed as inhibitors; active = well fitted inhibition curve with a large enough effect; inconclusive = small, poorly fitted or top-dose-only effect, or another doubt; inactive = no such curve, though single readings can be large or run the other way
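A one-generation exposure of luciferase-tagged malaria parasites in RPMI 1640/Albumax erythrocyte culture, 37 C and 5% CO2. Inhibition is inferred from decreased luminescence after adding detection reagent.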
SARS PLP yeast – blocks SARS-CoV papain-like protease in a yeast assay; S. cerevisiae expressing SARS-CoV PLpro, growth rescue; Potency, µM (top dose mostly 32.9 µM), usual class: activators; actives 0.19% (n = 330,000); also: nearly all actives have a fitted effect of over 55% in size
Of the large screens only hits and unclear results are named; the others gave an inactive call. Unless noted, calls follow the shape of the full dose curve.

O=C1NC(=O)/C(=C\c2ccc(OCc3cnc(Cl)s3)cc2)S1	none
COc1ccc(CCNC(=O)C2CCN(S(=O)(=O)c3cccc4cccnc34)CC2)cc1OC	Pf growth 96h 17µM
Cc1cc(=O)oc2c3c(cc(OCC(=O)NCc4ccncc4)c12)OC(C)(C)CC3	Pf growth 96h 10µM, Pf growth 48h inconclusive
Cc1ccccc1CN1CCSc2sccc2C1=O	Pf growth 48h inconclusive (no result: NS1 function inh)
CCn1cc(/C=C(\NC(=O)c2ccccc2Cl)C(=O)N2CCN(C)CC2)c2ccccc21	Pf growth 48h inconclusive
CCN(C(=O)c1ccc(S(=O)(=O)N2CCOCC2)cc1)C1CCS(=O)(=O)C1 (stereo not given)	none (no result: NS1 function inh, CHX counter, Shiga inhibitor, SARS PLP yeast)
Cc1cc(C)c2nc(SCC(=O)NCC3CCCO3)c(C#N)cc2c1 (stereo not given)	none
O=C(O)c1ccc2c(c1)C(=O)N([C@H](Cc1c3ccccc3cc3ccccc13)C(=O)O)C2=O	none (no result: NS1 function inh)
CC(NC(=O)c1ccccc1)c1nnc(SCC(=O)Nc2nnc(C3CC3)s2)n1C (stereo not given)	Pf growth 96h inconclusive, Pf growth 48h inconclusive (no result: NS1 function inh, CHX counter, Shiga inhibitor)
COC(=O)c1nc(N)sc1C	none
CC(C)(C)n1nnnc1C(c1cccnc1)N(Cc1ccccc1)Cc1cccs1 (stereo not given)	Pf growth 96h 0.17µM, Pf growth 48h 0.83µM
Cc1cc(C(=O)Cn2nc(C(=O)O)c3ccccc3c2=O)c(C)n1CCc1ccc(F)cc1	CHX counter 20
Cn1cc(CNC(=O)c2ccc3nc(Cc4ccccc4F)oc3c2)cn1	CHX counter 59, Shiga inhibitor 89
CC(=O)Nc1ccc(S(C)(=O)=O)c(C)c1	none
O=[N+]([O-])c1cc(S(=O)(=O)N2CCCCC2)ccc1NCCCN1CCOCC1	Pf growth 96h 1.47µM, Shiga inhibitor 42.1, Pf growth 48h inconclusive (no result: NS1 function inh)
CCOC(=O)N1CCN(C(=O)c2ccc(C#CC3(O)CCCCC3)cc2)CC1	CHX counter 31, Shiga inhibitor 41 (no result: Pf growth 96h)
C=CCN(CC=C)C(=O)c1ccc(OC2CCN(Cc3ccccn3)CC2)cc1	Pf growth 96h inconclusive
COc1ccc(CNC(=O)c2noc3c2CCCCC3)cc1	Pf growth 96h inconclusive, CHX counter 25, Shiga inhibitor 85
CCOC(=O)C1=C(CSc2nc(CC)c(C)cc2C#N)OC(N)=C(C#N)C1c1ccc(OC)cc1 (stereo not given)	Pf growth 96h inconclusive, Pf growth 48h inconclusive
O=C(CSc1nc2ccccc2s1)N1c2ccccc2Sc2ccc(Cl)cc21	Pf growth 96h 5.9µM, Pf growth 48h inconclusive
CC(C)(C)OC(=O)N1CCC(c2c(C(=O)N3CCN(C(=O)c4ccco4)CC3)cnn2-c2ccc(F)cc2F)CC1	Pf growth 48h 9.28µM, SARS PLP yeast inconclusive
CCCc1ccc(C2C3=C(CC(C)(C)CC3=O)NC3=C2C(=O)c2ccccc23)cc1 (stereo not given)	NS1 function inh inconclusive, Pf growth 96h 3.29µM, Pf growth 48h 9.28µM
O=C(c1ccc(F)cc1)C1CCN(S(=O)(=O)c2ccccc2)CC1	Pf growth 96h inconclusive
CCCCNC(=S)N=Nc1c(O)[nH]c2ccccc12	Pf growth 96h 9.3µM, Shiga inhibitor 118, Pf growth 48h inconclusive (no result: NS1 function inh)
O=C(NNC(=S)Nc1ccccc1)C1CC1	none
Cc1ccc(C(C(=O)NC2CCCCC2)N2CCN(C(=O)c3ccco3)CC2)cc1 (stereo not given)	Pf growth 48h 12µM
CN1Cc2cc(C(=O)c3cc(Cl)cc(CSc4ncccn4)c3O)cnc2NC1=O	Pf growth 96h 9.3µM
O=C(Nc1ccc(-c2nc3cccnc3s2)cc1)c1cccnc1Cl	CHX counter 66, Shiga inhibitor 57
N/C(Cc1cccc2ccccc12)=N\OC(=O)c1ccc2c(c1)OCO2	Pf growth 96h inconclusive, Pf growth 48h inconclusive
COCCN1CCN(C(=O)c2cc(COc3cc(C)ccc3C)on2)CC1	CHX counter 39, Shiga inhibitor 81
C[N+]1(C)CC2=Cc3ccccc3CC2C1 (stereo not given)	Pf growth 48h inconclusive
O=C(/C=C/c1ccc([N+](=O)[O-])cc1)OCC(=O)N1CCCC1	none (no result: NS1 function inh, Pf growth 96h, CHX counter, Shiga inhibitor, Pf growth 48h)
Cc1cccn2c(=O)c(/C=C(\C#N)C(=O)NCc3ccco3)c(N3CCCCC3)nc12	Pf growth 96h 2.9µM, Pf growth 48h inconclusive
Cc1cc2c(cc(C(=O)OCC(=O)NCc3ccco3)n2C)s1	CHX counter 15
COc1cc(OC)c(C2CC(=O)N3CN(c4ccc(C)cc4)CSC3=C2C#N)cc1OC (stereo not given)	Shiga inhibitor 41
CCOC(=O)C1CCCN(c2ncnc3c2[nH]c2cccc(OC)c23)C1 (stereo not given)	NS1 function inh inconclusive, Pf growth 48h 12µM (no result: Pf growth 96h)
CCOC(=O)CSc1nnc(Cn2nnc(-c3ccccc3)n2)n1C	none
O=C1CCCC2CCCCN12 (stereo not given)	none (no result: NS1 function inh, Pf growth 96h, Pf growth 48h, SARS PLP yeast)
COc1ccc(OCC(=O)Nc2ccncc2)cc1	none
CCN(CC)C(=O)CSc1nc(-c2ccc(C)cc2)nc2c1COC(C)(C)C2	Pf growth 96h inconclusive, CHX counter 20 (no result: Pf growth 48h)
COc1ccc(NC(=O)COC(=O)CCc2ccc(S(=O)(=O)N3CCOCC3)cc2)cc1OC	none (no result: NS1 function inh, Pf growth 96h, CHX counter, Shiga inhibitor, Pf growth 48h)
Cc1ccc(NC(=O)c2ccc(Cl)c(S(=O)(=O)Nc3c(C)n(C)n(-c4ccccc4)c3=O)c2)cc1Cl	Pf growth 96h inconclusive, Pf growth 48h inconclusive (no result: NS1 function inh, CHX counter, Shiga inhibitor)
COc1ccc2nc3c(c(-c4ccccc4)c2c1)CCC3	Pf growth 96h inconclusive
Cc1cc(C)c(S(=O)(=O)N2CCN(C(=O)C3CCCO3)CC2)c(C)c1 (stereo not given)	none (no result: NS1 function inh, CHX counter, Shiga inhibitor)
Cc1cc(C)c2c(n1)SCC(=O)N2CC(=O)Nc1ccccc1Cl	none
Cc1cc(C)cc(-c2nnc(SCC(=O)N3CCN(C(=O)c4ccco4)CC3)o2)c1	Pf growth 96h 12µM, Pf growth 48h inconclusive
Nc1scc2c(C(=O)N/N=C/c3ccc(Cl)cc3)nn(-c3ccccc3)c(=O)c12	Pf growth 96h 5.22µM, Pf growth 48h inconclusive
COc1ccc(C(=O)NC2CCN(S(=O)(=O)c3ccccc3F)CC2)cc1	Pf growth 48h 10µM
CC(C)c1ccc(/C=C2\SC(=S)N(CC(=O)NCCCN3CCOCC3)C2=O)cc1	CHX counter 39
S=C(Nc1ccccc1)Nc1ccc(Br)cc1	CHX counter 15, Pf growth 48h inconclusive
CCN(CC)Cc1c(O)ccc2c(=O)c(-c3ccc(Cl)cc3)coc12	Pf growth 48h inconclusive
COc1ccc(OCCN2C(=O)NC3(CCc4ccccc4C3)C2=O)cc1 (stereo not given)	none
O=S1(=O)C=CC(N2CCOCC2)C1 (stereo not given)	none
CCC1=NN(C(=O)c2ccccc2O)C(O)(c2ccccc2)C1 (stereo not given)	Pf growth 96h inconclusive, CHX counter 31.0, Shiga inhibitor 77.3
Cc1ccc(C(=O)Nc2nnc(CC(=O)N/N=C/c3ccc(O)c(O)c3)s2)cc1	NS1 function inh inconclusive, Pf growth 96h inconclusive, CHX counter 23.6
COC(=O)c1ccc2nccnc2c1	none
